Source: PubChem BioAssay (NCATS)
Results filed as inconclusive are left out. Active and inactive are the calls of the source. Calls come from the whole dose curve; as a rule, active = well fitted curve in the direction sought with a large enough effect; inconclusive = small, poorly fitted or top-dose-only effect, or another doubt; inactive = no such curve, though single readings can be large; an effect the other way counts as inactive or inconclusive.

Assays:
[1] = Quantitative High-Throughput drug screen in 47 multiple myeloma cell lines against the NCATS MIPE library collection: KHM11_PLB cell viability assay (AID 1918962); note: nearly all actives have a fitted effect of over 35% in size
How it was run: (§1)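 CellTiter-Glo luminescence (ATP) after 48 h compound exposure, 37C/5% CO2; 500 cells/well; MIPE 4.0 approved/investigational drugs pinned in; DMSO = 100%, media only = 0% viability.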

[2] = Quantitative High-Throughput drug screen in 47 multiple myeloma cell lines against the NCATS MIPE library collection: JIM3_ECACC cell viability assay (AID 1918963; note: nearly all actives have a fitted effect of over 35% in size)
How it was run: as §1

[3] = Quantitative High-Throughput drug screen in 47 multiple myeloma cell lines against the NCATS MIPE library collection: INA6_PLB cell viability assay (AID 1918965; note: nearly all actives have a fitted effect of over 55% in size)
How it was run: (§2)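 Myeloma cells (500 per well) were exposed to MIPE 4.0 compounds by pin transfer and incubated 48 hours at 37C, 5% CO2. Viability was read as ATP by CellTiter-Glo luminescence, normalised to DMSO (100%) and media-only (0%) wells.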

[4] = Quantitative High-Throughput drug screen in 47 multiple myeloma cell lines against the NCATS MIPE library collection: JJN3_DSMZ cell viability assay (AID 1918966; note: nearly all actives have a fitted effect of over 50% in size)
How it was run: (§3)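 Myeloma cell lines, 500 cells per well, exposed to MIPE 4.0 library compounds for 48 h at 37C, 5% CO2. Viability from ATP by CellTiter-Glo luminescence; normalised to DMSO (100%) and media-only (0%) wells.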

[5] = Quantitative High-Throughput drug screen in 47 multiple myeloma cell lines against the NCATS MIPE library collection: H1112_PLB cell viability assay (AID 1918967; note: nearly all actives have a fitted effect of over 30% in size)
How it was run: as §3

[6] = Quantitative High-Throughput drug screen in 47 multiple myeloma cell lines against the NCATS MIPE library collection: Karpas25_ECACC cell viability assay (AID 1918968; note: nearly all actives have a fitted effect of over 35% in size)
How it was run: as §3

[7] = Quantitative High-Throughput drug screen in 47 multiple myeloma cell lines against the NCATS MIPE library collection: KMS12BM_JCRB cell viability assay (AID 1918971); note: nearly all actives have a fitted effect of over 35% in size
How it was run: (§4)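 Viability readout: CellTiter-Glo luminescence following 5 min room-temperature incubation with reagent. Prior exposure: 48 h, 37C, humidified 5% CO2, 500 cells per well.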

[8] = Quantitative High-Throughput drug screen in 47 multiple myeloma cell lines against the NCATS MIPE library collection: KMS12PE_JCRB cell viability assay (AID 1918972); note: nearly all actives have a fitted effect of over 30% in size
How it was run: as §2

[9] = Quantitative High-Throughput drug screen in 47 multiple myeloma cell lines against the NCATS MIPE library collection: KMS26_JCRB cell viability assay (AID 1918975); note: nearly all actives have a fitted effect of over 45% in size
How it was run: as §4

[10] = Quantitative High-Throughput drug screen in 47 multiple myeloma cell lines against the NCATS MIPE library collection: MOLP8_DSMZ cell viability assay (AID 1918977); note: nearly all actives have a fitted effect of over 45% in size
How it was run: (§5)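 Myeloma cells (500/well) treated with MIPE 4.0 compounds for 48 h at 37 °C, 5% CO2. Viability read as ATP via CellTiter-Glo luminescence after 5 min at RT; DMSO-only wells = 100%, media-only = 0% viability.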

[11] = Quantitative High-Throughput drug screen in 47 multiple myeloma cell lines against the NCATS MIPE library collection: NCIH929_DSMZ cell viability assay (AID 1918978); note: nearly all actives have a fitted effect of over 35% in size
How it was run: as §5

[12] = Quantitative High-Throughput drug screen in 47 multiple myeloma cell lines against the NCATS MIPE library collection: OCIMY1_PLB cell viability assay (AID 1918979); note: nearly all actives have a fitted effect of over 35% in size
How it was run: as §5

[13] = Quantitative High-Throughput drug screen in 47 multiple myeloma cell lines against the NCATS MIPE library collection: MM1S_ATCC cell viability assay (AID 1918980); note: nearly all actives have a fitted effect of over 45% in size
How it was run: as §5

[14] = Quantitative High-Throughput drug screen in 47 multiple myeloma cell lines against the NCATS MIPE library collection: MM1R_ATCC cell viability assay (AID 1918981); note: nearly all actives have a fitted effect of over 35% in size
How it was run: as §5

[15] = Quantitative High-Throughput drug screen in 47 multiple myeloma cell lines against the NCATS MIPE library collection: JIM1_ECACC cell viability assay (AID 1918964)
How it was run: as §3

[16] = Quantitative High-Throughput drug screen in 47 multiple myeloma cell lines against the NCATS MIPE library collection: KMS27_JCRB cell viability assay (AID 1918970); note: nearly all actives have a fitted effect of over 30% in size
How it was run: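 Each line is seeded at 500 cells per well and treated with library compounds for 48 hours under 37 °C, 5% CO2. CellTiter-Glo is then added for 5 min at room temperature before median relative luminescence is recorded.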

[17] = Quantitative High-Throughput drug screen in 47 multiple myeloma cell lines against the NCATS MIPE library collection: KMS20_JCRB cell viability assay (AID 1918973); note: nearly all actives have a fitted effect of over 45% in size
How it was run: as §3

[18] = Quantitative High-Throughput drug screen in 47 multiple myeloma cell lines against the NCATS MIPE library collection: MMM1_PLB cell viability assay (AID 1918976); note: nearly all actives have a fitted effect of over 35% in size
How it was run: as §5

[19] = Quantitative High-Throughput drug screen in 47 multiple myeloma cell lines against the NCATS MIPE library collection: LP1_DSMZ cell viability assay (AID 1918982); note: nearly all actives have a fitted effect of over 35% in size
How it was run: as §5

[20] = Quantitative High-Throughput drug screen in 47 multiple myeloma cell lines against the NCATS MIPE library collection: KMS21BM_JCRB cell viability assay (AID 1918974); conditions: ATP luminescence, 48 h; viability: at 45.8 µM (top of the series) unless noted
How it was run: as §3
Potency is the fitted concentration of half-maximal effect.

Row | SMILES | Potency [1] | Potency [2] | Potency [3] | Potency [4] | Potency [5] | Potency [6] | Potency [7] | Potency [8] | Potency [9] | Potency [10] | Potency [11] | Potency [12] | Potency [13] | Potency [14] | Potency [15] | Potency [16] | Potency [17] | Potency [18] | Potency [19] | Potency [20]
1 | Cc1[nH]c2ccccc2c1CCNCc1ccc(C=CC(=O)NO)cc1 | 148 nM (active) | 235 nM (active) | 13.2 nM (active) | 93.5 nM (active) | 105 nM (active) | 20.9 nM (active) | 59 nM (active) | 52.6 nM (active) | 66.2 nM (active) | 52.6 nM (active) | 52.6 nM (active) | 166 nM (active) | 74.3 nM (active) | 29.6 nM (active) |  |  |  |  |  | 
2 | CCNC(=O)Nc1ccc2ncc(Nc3ccc(C)cc3)nc2n1 | 3720 nM (active) | 4690 nM (active) |  |  | 5900 nM (active) | 5900 nM (active) |  |  |  |  | 7430 nM (active) |  |  | 18700 nM (active) | 935 nM (active) | 526 nM (active) |  |  |  | 
3 | NC(=O)c1c(OCc2c(F)cc(Br)cc2F)nsc1NC(=O)NCCCCN1CCCC1 | 9350 nM (active) | 26400 nM (active) | 18700 nM (active) | 20900 nM (active) | 16600 nM (active) | 8330 nM (active) | 18700 nM (active) |  |  | 26400 nM (active) | 9350 nM (active) |  | 2960 nM (active) | 20900 nM (active) |  | inactive | 7430 nM (active) |  |  | 
4 | Cc1nc(Nc2n[nH]c3c2CN(C(=O)N[C@H](CN(C)C)c2ccccc2)C3(C)C)c2sccc2n1 | 13.2 nM (active) | 46.9 nM (active) | 5.9 nM (active) | 4180 nM (active) | 1660 nM (active) | 526 nM (active) | 743 nM (active) |  | 2960 nM (active) |  | 148 nM (active) | 16600 nM (active) |  | 1050 nM (active) |  |  | 105 nM (active) | 4690 nM (active) | 7.9 nM (active) | 
5 | CC(=O)SC[C@@H](C)C(=O)N1CCC[C@H]1C(=O)N[C@@H](Cc1ccccc1)C(=O)O | inactive | inactive |  |  |  | inactive |  | inactive |  | inactive | inactive | inactive |  | inactive | inactive |  |  | 1870 nM (active) | inactive | 
6 | CCCCCCCCCC(=O)N[C@@H](Cc1c[nH]c2ccccc12)C(=O)N[C@H](CC(N)=O)C(=O)N[C@@H](CC(=O)O)C(=O)N[C@@H]1C(=O)NCC(=O)N[C@@H](CCCN)C(=O)N[C@@H](CC(=O)O)C(=O)N[C@H](C)C(=O)N[C@@H](CC(=O)O)C(=O)NCC(=O)N[C@H](CO)C(=O)N[C@@H]([C@@H](C)CC(=O)O)C(=O)N[C@@H](CC(=O)c2ccccc2N)C(=O)O[C@@H]1C | inactive | inactive |  |  |  | inactive |  | inactive |  | inactive | inactive | inactive |  | inactive | inactive | inactive |  |  |  | 
7 | CN1CCN(c2cc(C(=O)Nc3ccc4c(c3)-c3c(c(C(N)=O)nn3-c3ccc(F)cc3)CC4)c(Cl)cn2)CC1 | 5900 nM (active) | 6620 nM (active) |  | 235 nM (active) | 2350 nM (active) | 2350 nM (active) |  | 20900 nM (active) | 10500 nM (active) | 26400 nM (active) | 743 nM (active) | 26400 nM (active) | 3320 nM (active) | 20900 nM (active) | 8330 nM (active) | 7430 nM (active) | 2960 nM (active) |  | 23500 nM (active) | 
8 | O=C(C=Cc1cccnc1)NCCCCC1CCN(C(=O)c2ccccc2)CC1 | 23.5 nM (active) | 1 nM (active) | 1 nM (active) | 20.9 nM (active) |  | 5.9 nM (active) |  |  | 5.3 nM (active) | inactive |  |  | 29.6 nM (active) |  |  | 13.2 nM (active) |  |  |  | 16.6 nM (active)
9 | CN1CCN(c2ccc3nc(-c4c(N)c5c(F)cccc5[nH]c4=O)[nH]c3c2)CC1 | 2090 nM (active) | 13200 nM (active) | 1320 nM (active) | 20900 nM (active) | 7430 nM (active) | 2640 nM (active) | 16600 nM (active) |  | 29600 nM (active) | 5900 nM (active) |  | 18700 nM (active) | 16600 nM (active) | 13200 nM (active) |  | 7430 nM (active) | 1320 nM (active) |  |  | 4690 nM (active)
10 | O=C(NC1CCNCC1)c1[nH]ncc1NC(=O)c1c(Cl)cccc1Cl | 235 nM (active) | 526 nM (active) |  | 187 nM (active) |  | 372 nM (active) | 235 nM (active) | 935 nM (active) | 187 nM (active) | 148 nM (active) |  | 2640 nM (active) | 105 nM (active) | 296 nM (active) | 264 nM (active) | 526 nM (active) | 469 nM (active) | 418 nM (active) |  | 118 nM (active)
11 | CCCCN1CCC(CNC(=O)c2c3n(c4ccccc24)CCCO3)CC1 | 11800 nM (active) | 18700 nM (active) | 16600 nM (active) | 2090 nM (active) | 9350 nM (active) | 8330 nM (active) | 10500 nM (active) |  |  |  | 4690 nM (active) |  | 3720 nM (active) |  |  |  | 13200 nM (active) | 5260 nM (active) |  | 
